Test results as given in ChEMBL document CHEMBL3988442, “University of Dundee, Small-Polar-MMV Screening Library” (2021).
For some assays here: Measured potencies and affinities stand elsewhere.

What was measured:
Design in all cases: scale not given: direction of the effect not stated beside the values
[1] = target: Protein translocase subunit SecA (Escherichia coli (strain K12)) (UniProt P10408); test: Assay to Identify E. coli SecA ATPase Inhibitors; format: functional; settings: 30 µM
[2] = target: T1, Ubiquitin-activating enzyme e1, putative (Leishmania donovani (strain BPK282A1)) (UniProt E9BSI1); test: Leishmania donovani Ubiquitin Activating Enzyme (LdE1); format: functional; settings: 30 µM
T1 sequence (whole entry): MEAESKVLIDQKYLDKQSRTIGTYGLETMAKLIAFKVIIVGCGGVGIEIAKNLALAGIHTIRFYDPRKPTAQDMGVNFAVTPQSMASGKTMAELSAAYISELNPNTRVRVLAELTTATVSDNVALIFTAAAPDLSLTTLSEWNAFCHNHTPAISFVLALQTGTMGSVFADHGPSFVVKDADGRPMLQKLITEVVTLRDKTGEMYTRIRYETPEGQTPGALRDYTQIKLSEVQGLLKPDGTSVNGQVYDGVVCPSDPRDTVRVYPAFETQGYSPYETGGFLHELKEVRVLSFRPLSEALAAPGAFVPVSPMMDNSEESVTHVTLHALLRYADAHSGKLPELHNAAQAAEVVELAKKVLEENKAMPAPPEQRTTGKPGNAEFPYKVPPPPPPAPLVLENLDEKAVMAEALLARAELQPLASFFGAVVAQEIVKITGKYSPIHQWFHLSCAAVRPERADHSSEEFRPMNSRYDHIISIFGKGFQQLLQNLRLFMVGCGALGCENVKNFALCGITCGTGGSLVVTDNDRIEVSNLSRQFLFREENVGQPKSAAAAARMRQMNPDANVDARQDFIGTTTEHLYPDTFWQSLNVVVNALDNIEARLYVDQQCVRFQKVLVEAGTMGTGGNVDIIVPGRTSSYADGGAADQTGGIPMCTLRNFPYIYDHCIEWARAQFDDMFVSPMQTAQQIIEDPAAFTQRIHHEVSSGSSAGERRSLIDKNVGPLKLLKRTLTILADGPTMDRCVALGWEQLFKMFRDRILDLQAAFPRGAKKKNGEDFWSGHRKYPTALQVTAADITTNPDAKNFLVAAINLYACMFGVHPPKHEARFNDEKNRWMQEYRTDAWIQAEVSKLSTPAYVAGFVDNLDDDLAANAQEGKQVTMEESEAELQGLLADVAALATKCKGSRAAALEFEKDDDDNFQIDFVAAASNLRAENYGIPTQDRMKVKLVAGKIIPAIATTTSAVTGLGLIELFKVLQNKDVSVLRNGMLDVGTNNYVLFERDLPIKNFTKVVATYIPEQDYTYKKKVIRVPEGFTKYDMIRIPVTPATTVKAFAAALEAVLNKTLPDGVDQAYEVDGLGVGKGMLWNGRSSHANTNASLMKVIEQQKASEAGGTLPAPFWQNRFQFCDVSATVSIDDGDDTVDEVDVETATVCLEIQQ

[3] = target: Sialic acid-binding Ig-like lectin 9 (Homo sapiens) (UniProt Q9Y336); test: Hs-Siglec9 ALPHAscreen SOP 20170721; settings: 10 µM
Trypanosoma cruzi = test: Trypanosoma cruzi phosphomannomutase and mannose-1-phosphate guanylyltransferase assay; format: functional; settings: 10 µM
[4] = target: T2, Arginase-2, mitochondrial (Homo sapiens) (UniProt P78540); test: in vitro enzyme assay to detect the production of urea directly proportional to the activity of Arginase II; format: functional; settings: 33.3 µM; note: in the data most compounds retested in dose-response had high values
T2 sequence (whole entry): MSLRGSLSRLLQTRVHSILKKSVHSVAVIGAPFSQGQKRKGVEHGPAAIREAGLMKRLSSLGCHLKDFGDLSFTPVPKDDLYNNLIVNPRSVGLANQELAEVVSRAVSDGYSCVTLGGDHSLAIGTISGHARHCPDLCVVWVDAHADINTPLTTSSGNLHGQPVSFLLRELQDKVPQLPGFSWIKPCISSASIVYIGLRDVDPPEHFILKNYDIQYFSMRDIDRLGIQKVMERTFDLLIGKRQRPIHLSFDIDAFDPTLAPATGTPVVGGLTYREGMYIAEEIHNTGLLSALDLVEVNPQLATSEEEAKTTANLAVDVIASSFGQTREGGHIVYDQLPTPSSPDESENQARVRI

[5] = target: T3, Proteasome subunit beta (Trypanosoma cruzi) (UniProt O96673); test: Trypanosoma cruzi proteasome chymotrypsin-like activity (TcProtChymo) assay.; note: in the data most compounds retested in dose-response had high values; format: functional; settings: 9.37 µM
T3 sequence (whole entry): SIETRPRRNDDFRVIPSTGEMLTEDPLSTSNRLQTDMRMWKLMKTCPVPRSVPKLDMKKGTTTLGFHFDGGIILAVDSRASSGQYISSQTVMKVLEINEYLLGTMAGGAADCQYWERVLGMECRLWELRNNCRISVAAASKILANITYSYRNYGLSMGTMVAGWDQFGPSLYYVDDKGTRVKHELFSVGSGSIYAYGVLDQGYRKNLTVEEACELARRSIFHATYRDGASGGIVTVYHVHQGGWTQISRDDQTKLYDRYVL

Homo sapiens = species on record: Homo sapiens; test: To identify inhibition of the IFN signalling (Jak-Stat) pathway via expression of an eGFP reporter gene under the control of an IFN-stimulated response element (ISRE) containing MxA promoter.; format: functional; settings: 30 µM
[6] = target: T4, Tyrosyl-tRNA synthetase, putative (Trypanosoma cruzi (strain CL Brener)) (UniProt Q4DSP6); test: Trypanosoma cruzi tyrosyl tRNA synthetase (TcYRS) _High Tyrosine SOP; format: functional; settings: 30 µM; note: in the data most compounds retested in dose-response had high values
T4 sequence (whole entry): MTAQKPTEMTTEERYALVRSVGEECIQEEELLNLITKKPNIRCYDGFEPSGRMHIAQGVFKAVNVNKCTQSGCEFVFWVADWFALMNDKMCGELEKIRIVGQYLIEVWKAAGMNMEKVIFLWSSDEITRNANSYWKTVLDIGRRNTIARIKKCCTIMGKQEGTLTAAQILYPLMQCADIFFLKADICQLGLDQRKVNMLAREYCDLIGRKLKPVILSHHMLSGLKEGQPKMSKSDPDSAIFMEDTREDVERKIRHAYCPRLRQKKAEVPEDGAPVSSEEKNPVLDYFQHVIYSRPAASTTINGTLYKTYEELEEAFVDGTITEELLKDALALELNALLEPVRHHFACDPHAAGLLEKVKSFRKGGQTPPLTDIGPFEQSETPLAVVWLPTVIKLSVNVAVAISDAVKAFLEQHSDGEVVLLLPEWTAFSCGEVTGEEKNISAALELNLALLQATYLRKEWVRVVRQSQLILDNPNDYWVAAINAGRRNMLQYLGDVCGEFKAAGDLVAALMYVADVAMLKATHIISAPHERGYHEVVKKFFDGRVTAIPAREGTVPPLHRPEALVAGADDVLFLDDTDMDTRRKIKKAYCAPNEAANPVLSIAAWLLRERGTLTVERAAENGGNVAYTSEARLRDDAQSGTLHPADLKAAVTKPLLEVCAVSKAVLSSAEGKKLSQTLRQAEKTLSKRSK

[7] = target: T4, Tyrosyl-tRNA synthetase, putative (Trypanosoma cruzi (strain CL Brener)); test: Trypanosoma cruzi tyrosyl tRNA synthetase (TcYRS) SOP; format: functional; settings: 30 µM
[8] = target: Chromo domain-containing protein 1 (Saccharomyces cerevisiae (strain ATCC 204508 / S288c) (Baker's yeast)) (UniProt P32657); test: ScCHD-1 Enzyme Inhibition Assay; format: functional; settings: 30 µM; note: in the data most compounds retested in dose-response had high values
Chromo domain-containing protein 1 (Saccharomyces cerevisiae (strain ATCC 204508 / S288c) (Baker's yeast)), sequence (P32657 whole entry, the tested form may be a part): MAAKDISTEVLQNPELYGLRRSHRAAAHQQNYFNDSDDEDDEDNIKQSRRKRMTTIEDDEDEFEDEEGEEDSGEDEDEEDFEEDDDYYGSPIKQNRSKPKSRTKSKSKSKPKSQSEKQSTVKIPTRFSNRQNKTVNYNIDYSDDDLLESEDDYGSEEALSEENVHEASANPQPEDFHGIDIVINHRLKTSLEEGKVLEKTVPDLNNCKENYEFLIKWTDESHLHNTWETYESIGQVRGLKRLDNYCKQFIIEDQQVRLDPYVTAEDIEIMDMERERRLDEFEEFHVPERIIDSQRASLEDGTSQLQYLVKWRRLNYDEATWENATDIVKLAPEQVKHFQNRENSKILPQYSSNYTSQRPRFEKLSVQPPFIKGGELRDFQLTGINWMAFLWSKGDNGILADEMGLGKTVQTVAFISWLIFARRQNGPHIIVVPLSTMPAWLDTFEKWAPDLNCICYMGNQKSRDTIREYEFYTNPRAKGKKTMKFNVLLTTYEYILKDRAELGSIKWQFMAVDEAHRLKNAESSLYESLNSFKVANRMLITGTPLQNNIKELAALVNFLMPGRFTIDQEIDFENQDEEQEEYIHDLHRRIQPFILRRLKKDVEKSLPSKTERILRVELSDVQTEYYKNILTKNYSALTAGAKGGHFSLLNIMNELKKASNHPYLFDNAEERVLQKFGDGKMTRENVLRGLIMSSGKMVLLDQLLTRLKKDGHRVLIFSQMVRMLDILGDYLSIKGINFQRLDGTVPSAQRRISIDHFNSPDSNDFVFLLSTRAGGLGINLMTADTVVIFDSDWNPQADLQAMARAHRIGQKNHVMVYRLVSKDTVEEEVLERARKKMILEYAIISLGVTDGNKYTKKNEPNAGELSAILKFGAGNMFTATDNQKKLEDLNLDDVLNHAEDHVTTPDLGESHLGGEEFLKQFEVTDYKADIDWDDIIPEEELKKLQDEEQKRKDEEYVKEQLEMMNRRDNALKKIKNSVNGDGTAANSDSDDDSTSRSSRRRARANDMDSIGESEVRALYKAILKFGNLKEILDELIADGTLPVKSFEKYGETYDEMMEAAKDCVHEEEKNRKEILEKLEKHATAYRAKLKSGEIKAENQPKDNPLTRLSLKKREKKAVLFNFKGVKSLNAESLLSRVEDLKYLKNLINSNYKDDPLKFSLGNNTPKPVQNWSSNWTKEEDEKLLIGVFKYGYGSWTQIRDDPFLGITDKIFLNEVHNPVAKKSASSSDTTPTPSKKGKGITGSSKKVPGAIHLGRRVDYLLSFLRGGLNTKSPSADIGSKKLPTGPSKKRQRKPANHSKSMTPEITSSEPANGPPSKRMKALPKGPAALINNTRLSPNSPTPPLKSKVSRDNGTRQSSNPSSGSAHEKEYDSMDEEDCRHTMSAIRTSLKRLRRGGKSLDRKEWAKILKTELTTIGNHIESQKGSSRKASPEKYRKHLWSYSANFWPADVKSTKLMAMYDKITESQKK

Sialic acid-binding Ig-like lectin 9 (Homo sapiens), sequence (Q9Y336 whole entry): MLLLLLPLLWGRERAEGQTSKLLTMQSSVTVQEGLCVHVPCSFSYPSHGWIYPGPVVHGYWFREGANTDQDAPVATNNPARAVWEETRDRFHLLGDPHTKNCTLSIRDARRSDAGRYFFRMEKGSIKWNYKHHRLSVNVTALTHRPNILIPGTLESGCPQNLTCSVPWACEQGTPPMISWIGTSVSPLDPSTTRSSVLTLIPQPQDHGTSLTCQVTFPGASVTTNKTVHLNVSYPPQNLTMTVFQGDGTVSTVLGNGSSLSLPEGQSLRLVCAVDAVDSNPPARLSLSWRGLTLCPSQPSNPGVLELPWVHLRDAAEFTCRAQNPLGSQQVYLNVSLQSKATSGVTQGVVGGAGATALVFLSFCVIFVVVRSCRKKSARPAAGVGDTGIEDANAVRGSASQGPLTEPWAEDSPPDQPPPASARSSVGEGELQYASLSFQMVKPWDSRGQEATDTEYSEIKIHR
Protein translocase subunit SecA (Escherichia coli (strain K12)), sequence (P10408 whole entry): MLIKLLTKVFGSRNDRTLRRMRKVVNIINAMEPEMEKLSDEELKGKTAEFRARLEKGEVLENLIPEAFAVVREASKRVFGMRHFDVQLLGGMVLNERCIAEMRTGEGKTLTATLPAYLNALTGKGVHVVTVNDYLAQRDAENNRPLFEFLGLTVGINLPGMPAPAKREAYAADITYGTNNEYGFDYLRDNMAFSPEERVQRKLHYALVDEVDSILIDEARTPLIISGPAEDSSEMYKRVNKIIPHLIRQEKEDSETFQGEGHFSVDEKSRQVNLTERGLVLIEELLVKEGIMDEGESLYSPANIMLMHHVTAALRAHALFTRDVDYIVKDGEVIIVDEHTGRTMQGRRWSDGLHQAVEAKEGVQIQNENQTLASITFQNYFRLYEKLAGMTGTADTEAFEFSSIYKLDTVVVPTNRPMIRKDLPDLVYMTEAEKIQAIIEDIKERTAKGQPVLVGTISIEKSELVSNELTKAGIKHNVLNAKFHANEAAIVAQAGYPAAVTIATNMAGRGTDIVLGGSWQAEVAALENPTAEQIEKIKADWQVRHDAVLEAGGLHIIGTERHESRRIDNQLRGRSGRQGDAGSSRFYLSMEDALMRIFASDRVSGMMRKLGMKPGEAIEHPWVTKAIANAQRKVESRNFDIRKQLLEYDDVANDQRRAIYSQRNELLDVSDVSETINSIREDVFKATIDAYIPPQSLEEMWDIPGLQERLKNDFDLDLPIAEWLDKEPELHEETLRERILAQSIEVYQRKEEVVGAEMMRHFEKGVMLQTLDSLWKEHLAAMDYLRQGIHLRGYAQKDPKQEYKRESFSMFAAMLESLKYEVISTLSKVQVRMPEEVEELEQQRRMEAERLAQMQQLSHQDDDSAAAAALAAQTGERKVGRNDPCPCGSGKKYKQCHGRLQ

Compound	Percent Effect [1]	Percent Effect [2]	Percent Effect [3]	Percent Effect (Trypanosoma cruzi)	Percent Effect [4]	Percent Effect [5]	Percent Effect (Homo sapiens)	Percent Effect [6]	Percent Effect [7]	Percent Effect [8]
CCc1nc(C2CCCN2C(=O)CCn2cncn2)no1 (stereo not given)	-0.886%	0%	9.32%	-1.49%	1.02%	3.51%	3.97%	0.98%	-2.35%	-0.634%
CC(c1cccc(S(N)(=O)=O)c1)N(C)CCc1ccccc1 (stereo not given)	-0.406%	20.8%	-4.37%	-0.933%	-4.3%	10.9%	13.6%	6.86%	16.5%	-9.02%
CC(C)c1nc(CC(=O)N2CCCC(n3cncn3)C2)cs1 (stereo not given)	-0.0395%	20.5%	-14.2%	4.6%	8.2%	14.2%	24%	1.44%	22.9%	-5.56%
c1ccc(-c2cnc(CNC3CCCN(c4cccnn4)C3)o2)cc1 (stereo not given)	-1.65%	-23.1%	5.28%	6.48%	1.23%	0.0853%	7.96%	14.8%	22.9%	-1.17%
Cc1nccn1-c1cccc(C2CCCN(C(=O)c3cc[nH]n3)C2)n1 (stereo not given)	0.661%	25.3%	-9.09%	0.395%	-3.98%	17.9%	32.9%	1.06%	10%	-7.28%
Cc1cnn(CC2CCN(CC(O)COc3ccc(F)cc3)CC2)c1 (stereo not given)	-5.77%	2.6%	-3.53%	-1.87%	-5.94%	4.21%	9.11%	0.98%	0%	-2.59%
Cc1nn(C)c(N2CCOCC2)c1CNC1CCc2cc(F)ccc21 (stereo not given)	-1.4%	20.8%	4.82%	-2.8%	11.7%	7.72%	0.31%	6.86%	18.8%	-4.69%
CN1CCOC(CNC(=O)Cc2ccccc2F)C1 (stereo not given)	-1.65%	15.4%	-3.95%	3.47%	4.1%	8.11%	-18.4%	7.18%	25.3%	-5.49%
COCCO[C@H]1CCN(C(=O)c2cc(C)on2)[C@H]1Cc1ccccc1	-2.31%	11.7%	3.34%	-1.88%	-0.913%	7.47%	18.8%	7.73%	10%	-5.82%
COc1ccc(C2CC(=O)Nc3c2cnn3C2CCCC2)cc1 (stereo not given)	-8.84%	-2.7%	-0.717%	2.62%	2.45%	5.31%	8.51%	6.92%	4.88%	-1.74%
CC(C)c1nc(C2CCCN(Cc3nnc(C4CC4)o3)C2)no1 (stereo not given)	3.18%	-2.67%	5.21%	0%	4.88%	0.933%	4.85%	-1.58%	-2.56%	-1.26%
CCOc1cc(CNC(=O)N2CCC(Cc3cnn(C)c3)C2)ccn1 (stereo not given)	-2.64%	-2.56%	1.57%	9.11%	0.82%	2.13%	4.43%	3.35%	6.02%	-0.605%
CC(C)CCN(C)C(=O)c1nc(S(C)(=O)=O)n2ccccc12	-4.72%	12.8%	-6.5%	5.16%	1.23%	2.13%	0.306%	6.22%	10.8%	-1.74%
Cc1ccc(S(=O)(=O)N2CCC3(CC(C(=O)NCC4CC4)=NO3)C2)cc1 (stereo not given)	-5.9%	6.49%	-4.73%	-4.38%	0%	18.3%	5.59%	1.58%	7.69%	-3.09%
